Reference: PubChem BioAssay (EPA / NIEHS)
Values joined by “and” are separate entries in the source; they are usually repeats but may differ in a detail not shown here. Equal entries are not always repeated. Some structures have more than one record in an assay (separate samples or runs), and their calls can disagree. Active and inactive are the calls of the source. How the source made its calls: active means hit-call score of the fitted dose curve at least 0.9, where 1 is the maximum; inactive means score below 0.9.

Experiments:
Conditions in all cases: mRNA level, 48 h; actives raise or lower the signal
[1] = read-out: NAD(P)H dehydrogenase [quinone] 1 (NQO1), NQO1 (gene 1728); assay: LTEA_HepaRG_NQO1: Life Technologies and Expression Analysis (LTEA) Assay for NAD(P)H dehydrogenase [quinone] 1 (NQO1) using HepaRG (AID 2283526)
In short: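 qRT-PCR read-out (Fluidigm TaqMan), normalized to three housekeeping genes, after 48 h chemical exposure of HepaRG cells. Concentrations: eight points, top 100 uM, half-log steps, 0.5% DMSO vehicle. Gain or loss of signal fitted relative to DMSO.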

[2] = read-out: Nuclear factor erythroid 2-related factor 2 (Homo sapiens) (UniProt Q16236); assay: LTEA_HepaRG_NFE2L2: Life Technologies and Expression Analysis (LTEA) Assay for Nuclear factor erythroid 2-related factor 2 (NFE2L2) Transcription Factor using HepaRG (AID 2283527)
In short: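 HepaRG, 48 h dosing, 8-pt half-log series from 100 uM in 0.5% DMSO, duplicates. Read-out: NFE2L2 mRNA by qRT-PCR (ACTB/GAPDH/POLR2A normalization). Bidirectional curve fit vs DMSO baseline.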

[3] = read-out: succinate dehydrogenase complex iron sulfur subunit B (SDHB), SDHB (gene 6390); assay: LTEA_HepaRG_SDHB: Life Technologies and Expression Analysis (LTEA) Assay for succinate dehydrogenase complex iron sulfur subunit B (SDHB) using HepaRG (AID 2283528)
In short: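 HepaRG, 48 h exposure, 8-pt half-log series from 100 uM in 0.5% DMSO, duplicates. Readout: SDHB mRNA by Fluidigm qRT-PCR vs housekeeping genes; bidirectional fit relative to DMSO.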

[4] = read-out: Signal transducer and activator of transcription 3 (Homo sapiens) (UniProt P40763); assay: LTEA_HepaRG_STAT3: Life Technologies and Expression Analysis (LTEA) Assay for Signal transducer and activator of transcription (STAT3) using HepaRG (AID 2283529)
In short: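 HepaRG, 48 h exposure, 8-pt half-log series (top 100 uM), 0.5% DMSO vehicle, duplicates. Readout: STAT3 transcript by Fluidigm qRT-PCR, housekeeping-normalized; bidirectional fit vs DMSO baseline.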

[5] = read-out: solute carrier (SLCO1B1), SLCO1B1 (gene 10599); assay: LTEA_HepaRG_SLCO1B1: Life Technologies and Expression Analysis (LTEA) Assay for solute carrier (SLCO1B1) using HepaRG (AID 2283530)
In short: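 HepaRG, serum-free induction medium, 48 h dosing, 8-pt half-log from 100 uM, 0.5% DMSO vehicle, duplicates. Readout: SLCO1B1 mRNA, qRT-PCR, ACTB/GAPDH/POLR2A normalization; up or down fit vs DMSO.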

[6] = read-out: sulfotransferase 2A1 (SULT2A1), SULT2A1 (gene 6822); assay: LTEA_HepaRG_SULT2A1: Life Technologies and Expression Analysis (LTEA) Assay for sulfotransferase 2A1 (SULT2A1) using HepaRG (AID 2283531)
In short: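 Transcript levels of SULT2A1, quantified by qRT-PCR and normalized to three housekeeping genes, serve as the readout. Human HepaRG cultures receive test chemicals for 48 h at up to 100 uM in half-log steps, with 0.5% DMSO vehicle.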

[7] = read-out: Transforming Growth Factor (TGFA), TGFA (gene 7039); assay: LTEA_HepaRG_TGFA: Life Technologies and Expression Analysis (LTEA) Assay for Transforming Growth Factor (TGFA) using HepaRG (AID 2283532)
In short: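 qRT-PCR read-out of TGFA transcript, normalized to three housekeeping genes, fitted bidirectionally against 0.5% DMSO baseline. Human HepaRG cultures received chemicals for 48 h at eight half-log concentrations, top 100 uM.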

[8] = read-out: Transforming Growth Factor (TGFB1), TGFB1 (gene 7040); assay: LTEA_HepaRG_TGFB1: Life Technologies and Expression Analysis (LTEA) Assay for Transforming Growth Factor (TGFB1) Transporter using HepaRG (AID 2283533)
In short: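 HepaRG, 48 h post-plating, switched to serum-free induction medium; chemicals 100 uM top, half-log, 8 pts, 0.5% DMSO, dup; 48 h exposure; RNA → Fluidigm TaqMan qRT-PCR; norm ACTB/GAPDH/POLR2A; bidirectional fit vs DMSO.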

TIMP1, TIMP1 (gene 7076) = assay: LTEA_HepaRG_TIMP1: Life Technologies and Expression Analysis (LTEA) Assay for TIMP1 using HepaRG (AID 2283534)
In short: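 Readout is TIMP1 mRNA level measured by qRT-PCR and normalized to three housekeeping genes. Human HepaRG cells were treated for 48 h in duplicate at eight concentrations up to 100 uM (0.5% DMSO); gain or loss fitted against DMSO.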

[9] = read-out: Tumor necrosis factor receptor 1 (TNFRSF1A), TNFRSF1A (gene 7132); assay: LTEA_HepaRG_TNFRSF1A: Life Technologies and Expression Analysis (LTEA) Assay for Tumor necrosis factor receptor 1 (TNFRSF1A) using HepaRG (AID 2283535)
In short: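 Read-out is TNFRSF1A transcript level by TaqMan qRT-PCR, normalized to three housekeeping genes, scored as gain or loss of signal versus 0.5% DMSO. Human HepaRG cells received test chemicals for 48 h at up to 100 uM (half-log series).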

Measured: AC50

Sequence of Nuclear factor erythroid 2-related factor 2 (Homo sapiens) (Q16236 whole entry, looked up): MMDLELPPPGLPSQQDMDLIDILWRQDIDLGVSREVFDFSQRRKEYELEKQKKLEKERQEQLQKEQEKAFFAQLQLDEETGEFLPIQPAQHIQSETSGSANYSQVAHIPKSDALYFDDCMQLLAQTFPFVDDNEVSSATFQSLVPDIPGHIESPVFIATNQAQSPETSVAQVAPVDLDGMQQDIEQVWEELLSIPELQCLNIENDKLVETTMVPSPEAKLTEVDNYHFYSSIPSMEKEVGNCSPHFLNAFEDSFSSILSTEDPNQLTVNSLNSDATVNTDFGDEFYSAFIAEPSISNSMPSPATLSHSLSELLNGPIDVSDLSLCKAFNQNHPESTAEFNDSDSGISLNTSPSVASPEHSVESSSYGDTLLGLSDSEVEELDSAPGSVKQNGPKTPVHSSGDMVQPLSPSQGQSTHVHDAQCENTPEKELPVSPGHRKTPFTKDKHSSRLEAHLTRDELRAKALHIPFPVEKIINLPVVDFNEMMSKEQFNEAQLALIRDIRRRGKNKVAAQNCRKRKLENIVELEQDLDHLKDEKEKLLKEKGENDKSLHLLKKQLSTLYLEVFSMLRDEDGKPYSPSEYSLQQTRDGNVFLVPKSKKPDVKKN
Sequence of Signal transducer and activator of transcription 3 (Homo sapiens) (P40763 whole entry, looked up): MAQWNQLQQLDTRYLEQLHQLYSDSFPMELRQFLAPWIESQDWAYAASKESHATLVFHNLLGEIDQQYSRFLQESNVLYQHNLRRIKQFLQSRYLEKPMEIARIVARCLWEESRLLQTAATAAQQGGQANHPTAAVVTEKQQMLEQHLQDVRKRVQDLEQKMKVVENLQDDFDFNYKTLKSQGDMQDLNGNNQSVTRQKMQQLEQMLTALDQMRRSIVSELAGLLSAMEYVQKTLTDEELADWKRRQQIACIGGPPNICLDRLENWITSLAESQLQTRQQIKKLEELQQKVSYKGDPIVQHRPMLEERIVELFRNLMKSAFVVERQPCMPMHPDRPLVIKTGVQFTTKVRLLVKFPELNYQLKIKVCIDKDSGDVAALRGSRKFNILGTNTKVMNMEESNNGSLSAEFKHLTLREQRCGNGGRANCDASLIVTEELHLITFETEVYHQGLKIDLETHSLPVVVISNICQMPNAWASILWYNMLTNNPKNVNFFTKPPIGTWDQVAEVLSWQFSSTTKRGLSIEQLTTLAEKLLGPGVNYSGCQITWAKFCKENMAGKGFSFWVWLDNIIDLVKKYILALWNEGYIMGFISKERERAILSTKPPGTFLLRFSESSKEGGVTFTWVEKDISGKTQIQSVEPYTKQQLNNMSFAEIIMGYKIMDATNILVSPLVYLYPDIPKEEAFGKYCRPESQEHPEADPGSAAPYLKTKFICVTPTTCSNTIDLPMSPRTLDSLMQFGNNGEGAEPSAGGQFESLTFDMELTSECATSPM

CCON=C(CC)C1=C(O)CC(c2c(C)cc(C)cc2C)CC1=O (stereo not drawn)
not listed: [9]
inactive: all other assays above

COC(=O)C=C(C)OP(=O)(OC)OC
not listed: [9]
inactive: all other assays above

N#CC(CCc1ccc(Cl)cc1)(Cn1cncn1)c1ccccc1 (stereo not drawn)
inactive: [1] | [3] | [4] | TIMP1, TIMP1 (gene 7076)
active: [2] 72.4 µM | [5] 83.6 µM | [6] 77.2 µM | [7] 77 µM | [8] 66.7 µM

COC(=O)c1ccccc1C(=O)OC
not listed: [9]
inactive: all other assays above

CC1=C(C(=O)Nc2ccccc2)SCCO1
not listed: [9]
inactive: all other assays above

CCNc1nc(Cl)nc(NC(C)C)n1
not listed: [9]
inactive: all other assays above

COC(=O)C(C)Oc1ccc(Oc2ccc(Cl)cc2Cl)cc1 (stereo not drawn)
not listed: [9]
inactive: all other assays above

O=C(O)c1nc(Cl)ccc1Cl
not listed: [9]
inactive: all other assays above

CO/C=C(/C(=O)OC)c1ccccc1Oc1cc(Oc2ccccc2C#N)ncn1
inactive: [1] | [2] | [3] | [4] | [8] | TIMP1, TIMP1 (gene 7076)
active: [2] 77.7 µM and 74.5 µM | [5] 76.2 µM and 72.9 µM and 75.6 µM | [6] 80.9 µM and 81.2 µM and 94.4 µM | [7] 84.4 µM and 81.8 µM and 84.8 µM

Fc1ccc(Oc2ccnc3cc(Cl)cc(Cl)c23)cc1
active: [8] 50 µM
not listed: [9]
inactive: all other assays above

CS/C(C)=N/OC(=O)N(C)SN(C)C(=O)O/N=C(\C)SC
not listed: [9]
inactive: all other assays above

N#Cc1cc(Br)c(O)c(Br)c1
inactive: [7]
active: [1] 11.9 µM | [2] 10.3 µM | [3] 7.28 µM | [4] 3.27 µM | [5] 17.8 µM | [6] 25.7 µM | [8] 14.2 µM | TIMP1, TIMP1 (gene 7076) 10.2 µM

CCCCOC(=O)c1ccccc1C(=O)OCCCC
not listed: [9]
inactive: all other assays above

CCCCC(CC)COC(=O)c1ccccc1C(=O)OCC(CC)CCCC (stereo not drawn)
not listed: [9]
inactive: all other assays above

CCNc1nc(Cl)nc(NCC)n1
not listed: [9]
inactive: all other assays above

C=CCC1=C(C)C(OC(=O)C2C(C=C(C)C)C2(C)C)CC1=O (stereo not drawn)
inactive: [1] | [2] | [3] | [4] | [5] | [6] | [7] | [8] | TIMP1, TIMP1 (gene 7076) | [9]
active: [3] 69.1 µM | [5] 87.3 µM and 50 µM | [6] 86.7 µM

COC(=O)N(OC)c1ccccc1COc1ccn(-c2ccc(Cl)cc2)n1
inactive: [3] | [4]
active: [1] 84.8 µM | [2] 18.3 µM | [5] 75.9 µM | [6] 78.7 µM | [7] 78.5 µM | [8] 50 µM | TIMP1, TIMP1 (gene 7076) 68.4 µM

Cc1c(F)c(F)c(COC(=O)C2C(/C=C(\Cl)C(F)(F)F)C2(C)C)c(F)c1F (stereo not drawn)
not listed: [9]
inactive: all other assays above

C=CC1(C)OC(=O)N(c2cc(Cl)cc(Cl)c2)C1=O (stereo not drawn)
active: [6] 28 µM
not listed: [9]
inactive: all other assays above

O=C(Nc1ccccc1)Nc1ccnc(Cl)c1
active: [1] 82.6 µM | [2] 82.3 µM | [3] 94 µM | [4] 42.6 µM | [5] 82.1 µM | [6] 81.5 µM | [7] 76.1 µM | [8] 80 µM | TIMP1, TIMP1 (gene 7076) 74.9 µM

CCOC(=O)CC(SP(=S)(OC)OC)C(=O)OCC (stereo not drawn)
not listed: [9]
inactive: all other assays above

CC(C)C1(C)N=C(c2nc3ccccc3cc2C(=O)O)NC1=O (stereo not drawn)
not listed: [9]
inactive: all other assays above

CCCN(CCC)c1c([N+](=O)[O-])cc(S(N)(=O)=O)cc1[N+](=O)[O-]
inactive: [1] | [2] | [5] | [7] | [8] | TIMP1, TIMP1 (gene 7076)
active: [2] 79.3 µM and 79.5 µM | [3] 96.3 µM and 50 µM and 84.4 µM | [4] 94 µM and 50 µM and 77 µM | [6] 92.1 µM and 76.9 µM and 81 µM | [8] 93.9 µM | TIMP1, TIMP1 (gene 7076) 93.9 µM

Cc1cc(Cl)ccc1OCC(=O)O
active: [6] 85.8 µM
not listed: [9]
inactive: all other assays above

COP(N)(=O)SC (stereo not drawn)
not listed: [9]
inactive: all other assays above

CON(C)C(=O)Nc1ccc(Cl)c(Cl)c1
active: [2] 86.9 µM
inactive: all other assays above
